Common to all, as to format: functional
In assay [1] the target is Solute carrier family 2, facilitated glucose transporter member 1 (Homo sapiens) (UniProt P11166). The assay is described as follows: ST_JUDE_LEISH: Cytotoxicity at 2uM final concentration against transgenic Leishmania Mexicana promastigotes LmGLUT1 that are glucose transport deficient and complemented with the human glucose transporter GLUT1. Activity is measured by DNA content using SYBR green in vitro.

For assay [2], the target named is Hexose transporter 1 (Plasmodium falciparum) (UniProt O97467). As to the kind of experiment: ST_JUDE_LEISH: Cytotoxicity at 2uM final concentration against transgenic Leishmania Mexicana promastigotes LmPfHT that are glucose transport deficient and complemented with the Plasmodium falciparum hexose transporter. Activity is measured by DNA content using SYBR green in vitro.

The target of assay [3] is Glucose transporter (Leishmania mexicana) (UniProt O61059). As to the kind of experiment: ST_JUDE_LEISH: Cytotoxicity at 2uM final concentration against transgenic Leishmania Mexicana promastigotes LmGT2 that are glucose transport deficient and complemented with the L. Mexicana glucose transporter 2. Activity is measured by DNA content using SYBR green in vitro.

Chain of Solute carrier family 2, facilitated glucose transporter member 1 (Homo sapiens) (P11166 whole entry): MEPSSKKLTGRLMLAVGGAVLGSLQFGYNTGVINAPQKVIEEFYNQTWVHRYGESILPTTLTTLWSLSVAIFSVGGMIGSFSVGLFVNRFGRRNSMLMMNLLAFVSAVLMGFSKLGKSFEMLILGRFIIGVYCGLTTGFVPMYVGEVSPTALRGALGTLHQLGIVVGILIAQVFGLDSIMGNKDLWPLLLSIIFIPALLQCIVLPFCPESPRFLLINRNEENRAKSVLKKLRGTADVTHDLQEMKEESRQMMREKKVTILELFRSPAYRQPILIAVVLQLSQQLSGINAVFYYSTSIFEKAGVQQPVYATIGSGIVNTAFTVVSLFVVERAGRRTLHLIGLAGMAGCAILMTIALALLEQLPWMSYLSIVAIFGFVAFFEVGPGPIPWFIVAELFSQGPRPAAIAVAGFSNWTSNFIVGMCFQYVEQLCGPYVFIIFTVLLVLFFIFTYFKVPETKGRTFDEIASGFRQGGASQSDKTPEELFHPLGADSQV

A word on the inhibition: it is the change of the read-out against control, counted positive when it falls. In the case of `CN(C)CCN(Cc1ccccc1)c1ccc([N+](=O)[O-])cc1C(F)(F)F`, the inhibition in assay [1] turned out to be 7.95%; in assay [2], 7.06%; in assay [3], 8.1%.

`O=C(/C=C/c1ccc(Cl)c(Cl)c1)N1CCC(CN2CCC(c3nc4ccccc4n3CCCO)CC2)CC1`: the inhibition was determined as 4.72% in assay [1], 4.22% in assay [2] and 5.85% in assay [3].

In the case of `NC1=NC2(CCCCC2)N(OCCCCCCc2ccccc2)C(N)=N1`, the inhibition in assay [1] amounted to 2.09%; in assay [2] it was 1.39%; in assay [3] it was 0.69%.

As to `N=C(N)c1ccc(-c2cc(-c3cccc(C(=N)N)c3)on2)cc1`, the results for the inhibition in assay [1], in assay [2] and in assay [3] were 3.39%, 0.98% and 2.32%, respectively.

Consider `Cc1cc(N[C@@H](Cc2ccccc2)C(=O)NCc2cccs2)nc(Nc2ccccc2)n1`, for which the inhibition turned out to be 9.96% in assay [1], 9.21% in assay [2] and 3.98% in assay [3].

Regarding `COc1ccc(CNC2CCN(C)CC2)cc1-c1ccc(S(=O)(=O)NCCN2CCCC2)s1`, the inhibition in assay [1] is -3.47%; in assay [2], -0.23%; in assay [3], -2.9%.

As for `C=CCN1CCC(N(Cc2cccc(Oc3ccccc3)c2)C(=O)C(c2ccccc2)c2ccccc2)CC1`, the figures for the inhibition in assay [1], in assay [2] and in assay [3] were -1.05%, -2.14% and -2.94%, respectively.

Regarding `CCN(CC)S(=O)(=O)c1ccc(CCOCCCCCNCC(O)c2cc(Cl)c(N)c(Cl)c2)s1` (stereo not given), the inhibition in assay [1] was 2.8%; in assay [2] it was -2.21%; in assay [3] it was 1.26%.

Turning to `COc1ccc(NC(=O)c2cn(-c3ccc(C(C)(C)C)cc3)nc2C)cc1N1CCN(C)CC1`, the results for the inhibition in assay [1], in assay [2] and in assay [3] were 1.31%, 0.2% and 1.64%, respectively.

`CCOc1cc(Cc2cnc(N)nc2N)cc(OCC)c1OCC`: the values for the inhibition in assay [1], in assay [2] and in assay [3] were 4.33%, 1.8% and 9.33%, respectively.

For the compound `Cc1cc(N[C@@H](Cc2ccccc2)C(=O)NC2CCCC2)nc(NCCCOC(C)C)n1`, the inhibition in assay [1] was found to be 7.62%; in assay [2], 3.46%; in assay [3], 0.61%.

On to `COc1cc(NC(=O)/C=C/c2cc(F)cc(F)c2F)cc(OCCN2CCC3(CC2)OCCO3)c1`, for which the inhibition in assay [1] stood at 3.83%; in assay [2] it was 3.1%; in assay [3], 1.7%.

As for `CCc1ccc(C2CCN(CCCCNC(=O)c3ccc(NC(=O)c4ccc(Cl)cc4)cc3)CC2)cc1`, the values for the inhibition in assay [1], in assay [2] and in assay [3] were -0.05%, 0.38% and 0.05%, respectively.

In the case of `Cc1cc(C)c2nc(N3CCC(C(=O)NCCCN4CCC(N5CCCCC5)CC4)CC3)sc2c1`, the inhibition was found to be 1.45% in assay [1], 2.91% in assay [2] and 0.65% in assay [3].

Consider `CC[C@H](C)[C@@H](C(=O)N1CCOCC1)N1CC[C@H](NS(=O)(=O)CC(C)(C)c2ccc(Cl)cc2)C1=O`, for which the inhibition was 0.22% in assay [1], 0.79% in assay [2] and -1.13% in assay [3].

Consider `Cc1c(CN2CCCCC2)cccc1OCCCNc1nc(NCCc2ccc(O)cc2)nc(N2CCNCC2)n1`, for which the inhibition in assay [1] is 5.55%; in assay [2], 2.95%; in assay [3], 5.43%.

Turning to `CN1CCC(NCc2cccc(-c3ccc(S(=O)(=O)NCCc4ccccn4)cc3)c2)CC1`, the inhibition in assay [1] was 3.76%; in assay [2], 2.04%; in assay [3], -2.17%.

On to `CN(C)CCN(C)Cc1ccc(-c2ccc(NC(=O)c3ccc(Cl)cc3)cc2)cc1`, for which the inhibition in assay [1] was found to be 21.2%; in assay [2], 11.3%; in assay [3] it was 7.17%.

As to `FC(F)(F)COc1c(CCNCCCCNCCc2ccc3ccccc3c2OCC(F)(F)F)ccc2ccccc12`, the inhibition worked out at 105% in assay [1], 103% in assay [2] and 108% in assay [3].

With `O=C(NCCCCNCC(Cc1cccc(O)c1)c1ccccc1)c1ccc(NC(=O)c2ccc(Cl)cc2)cc1` (stereo not given), the inhibition in assay [1] is -0.19%; in assay [2], -3.38%; in assay [3], -1.18%.

Take `O=C(Nc1ccc(C(F)(F)F)cc1)NC1CCN(c2ccnc3ccccc23)CC1`: the inhibition in assay [1] is 4.74%; in assay [2], 3.35%; in assay [3], -3.98%.

With `O=C(c1ccccc1)N(Cc1ccccc1-c1ccc(CNCCc2ccccc2)cc1)C1CCN(Cc2ccccc2)CC1`, the values for the inhibition in assay [1], in assay [2] and in assay [3] were 12.2%, 10.8% and 14.7%, respectively.

For the compound `CN(C)c1ccc(CN2CCC(CNC(=O)c3cc(-c4cccc(C(F)(F)F)c4)cs3)C2)cc1` (stereo not given), the inhibition in assay [1] stood at 2.15%; in assay [2], 1.34%; in assay [3] it was 1.72%.

For `OC(CNCCCc1ccccc1)c1cc(OCc2ccccc2)cc(OCc2ccccc2)c1` (stereo not given), the inhibition worked out at 6.81% in assay [1], 2.05% in assay [2] and 1.79% in assay [3].

For `O=C(Nc1ccc2c(c1)CCC2)c1cccc(N2CCN(c3ccncc3)CC2)c1`, the inhibition in assay [1] came out at 1.86%; in assay [2] it was 4.51%; in assay [3], 1.58%.

Turning to `Cc1ccc(CNC(=O)c2cnc(N3CCN(c4ccncc4)CC3)c(Cl)c2)cc1`, the inhibition turned out to be 4.68% in assay [1], 6.64% in assay [2] and 3.12% in assay [3].

Consider `O=c1c2cccnc2sn1-c1ccccc1`, for which the inhibition in assay [1] was 0.94%; in assay [2], 0.87%; in assay [3], 0.72%.

`Cc1cccc2nc(-c3ccc(-c4cccc(CNCCCN5CCCC5=O)c4)cc3)[nH]c12`: the inhibition worked out at 7.98% in assay [1], 9.6% in assay [2] and 8.02% in assay [3].

Turning to `O=C(Nc1ccc(Br)cc1)c1cc(Br)ccc1NS(=O)(=O)c1ccc(C(F)(F)F)cc1`, the inhibition was 0.82% in assay [1], 0.98% in assay [2] and 0.46% in assay [3].

In the case of `COc1ccc2nccc([C@@H](O)CN3CCC(NC(=O)c4cc5cccnc5[nH]4)CC3)c2c1`, the figures for the inhibition in assay [1], in assay [2] and in assay [3] were 5.47%, 3.5% and -0.32%, respectively.

With `CCOC(=O)c1ccc(NC(=O)Nc2ccc(-c3ccc(-c4nc5cc(C(F)(F)F)ccc5[nH]4)cc3)cc2)cc1`, the values for the inhibition in assay [1], in assay [2] and in assay [3] were -1.59%, -0.19% and 1.54%, respectively.

For the compound `Cc1ccccc1Cc1cccc(/N=C(\N)Nc2ccc(Cl)cc2)n1`, the inhibition in assay [1] worked out at 5.38%; in assay [2] it was 5.38%; in assay [3], 2.51%.

With `Cc1nnsc1C(=O)Nc1cccc(-c2ccc(-c3nc4cc(C(F)(F)F)ccc4[nH]3)cc2)c1`, the results for the inhibition in assay [1], in assay [2] and in assay [3] were 1.55%, 2.49% and -1.08%, respectively.

`O=C(Nc1ccc2c(c1)OCCO2)c1cc(-c2cccnc2)nc2ccc(Cl)cc12`: the inhibition turned out to be 3.75% in assay [1], 1.71% in assay [2] and 0.65% in assay [3].

In the case of `COc1ccc2nccc([C@@H](O)CN3CCC(NCCOc4ccncc4)CC3)c2c1`, the inhibition in assay [1] is -0.38%; in assay [2], 1.23%; in assay [3] it was -0.87%.

Source of the values: ChEMBL document CHEMBL3433997, “St. Jude Leishmania screening dataset” (2016).
